High-throughput results (PubChem BioAssay)
GLD-1 RNA inh – GLD-1-TGE RNA interaction inhibition (C. elegans) | Q17339 | purified GLD-1 + fluorescein TGE RNA, fluorescence polarization | inhibition, % at 5.96 µM | hit rate 0.44% among 320,000 | AID 2280;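 active = percent inhibition above a per-plate cutoff, the plate mean of test compounds plus 3 SD, cut at about 30% in these data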
Target sequence (Q17339 whole entry, looked up): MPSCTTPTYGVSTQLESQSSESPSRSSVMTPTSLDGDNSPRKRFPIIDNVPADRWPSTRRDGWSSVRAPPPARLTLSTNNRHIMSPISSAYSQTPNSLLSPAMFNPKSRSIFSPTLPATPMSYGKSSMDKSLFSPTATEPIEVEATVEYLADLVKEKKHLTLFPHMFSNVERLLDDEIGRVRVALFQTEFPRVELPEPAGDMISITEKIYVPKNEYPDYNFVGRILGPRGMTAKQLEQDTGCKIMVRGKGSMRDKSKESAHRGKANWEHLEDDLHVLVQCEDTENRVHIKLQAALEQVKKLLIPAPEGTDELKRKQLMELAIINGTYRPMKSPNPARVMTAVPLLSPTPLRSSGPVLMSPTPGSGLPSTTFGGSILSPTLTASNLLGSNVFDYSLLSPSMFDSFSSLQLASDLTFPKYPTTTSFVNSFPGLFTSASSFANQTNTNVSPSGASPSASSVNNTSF
EBV gp42 block – blocks Epstein-Barr virus glycoprotein 42 binding; Fluorescence polarization binding assay, mP read-out; inhibition, % (tested at 21.74 µM); hit rate 0.42% among 220,000; in the data active = inhibition above about 50%
Bcl-xL primary – inhibitors of human Bcl-xL; Q07817; GST-Bcl-xL / FITC-Bim BH3 peptide fluorescence polarization; inhibition, % at 10.9 µM; hit rate 0.7% among 320,000;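 active = inhibition above the mean of all tested compounds plus 3 SD, cutoff set per campaign, cut at about 30% in these data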;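 also: inhibitors lower millipolarization by displacing the labeled peptide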
E coli Lon inh – inhibits E. coli Lon protease | purified E. coli Lon protease, fluorescence polarization | inhibition, % at 7.94 µM | hit rate 0.42% among 360,000; in the data active = inhibition above about 13%, passing the limit was not always enough
MEX-5 binding – C. elegans MEX-5 TCR-2 RNA binding activity. MEX-5/FITC-TCR2 RNA binding, fluorescence polarization; hits give low values. hit rate 0.38% among 300,000. activity score (negative = inhibition of binding), % at 10 µM. Q9XUB2;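 active = inhibition past about -25% in most replicates, and total fluorescence under double the plate's negative control median, limit read from the data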
Large screens that a line does not name were inactive. An excerpt weighted towards active compounds, which were near 1.3% of everything screened.

CN(CC(=O)Nc1ccccc1Cl)C1CCS(=O)(=O)C1 (configuration not stated)	Bcl-xL primary 36 (no result: EBV gp42 block, MEX-5 binding)
Cc1cc(C)cc(OCC(=O)NCCc2nc3ccccc3[nH]2)c1	Bcl-xL primary 47
COc1ccc(N(C(=O)CCl)C(C)(C(=O)Nc2c(C)cccc2C)c2ccccn2)cc1 (configuration not stated)	MEX-5 binding -30
O=C(NCCCN1CCOCC1)c1ccc2c(c1)N(Cc1c(F)cccc1Cl)C(=O)CS2	none (no result: EBV gp42 block)
CCCCn1nnnc1C(c1cc2ccccc2o1)N1CCN(c2cc(C)nc3ccccc23)CC1 (configuration not stated)	none (no result: GLD-1 RNA inh, EBV gp42 block, Bcl-xL primary, MEX-5 binding)
Cc1cc2nc3ccc(=[N+](C)C)cc-3sc2cc1N	MEX-5 binding -48 (no result: GLD-1 RNA inh, Bcl-xL primary)
O=C(NNC(=O)C1CC1)c1ccccc1[N+](=O)[O-]	none (no result: GLD-1 RNA inh, EBV gp42 block, Bcl-xL primary, MEX-5 binding)
CN(CCO)c1nc(N)c2c(N)nc3c(c2c1C#N)CC(=O)N3Cc1cccs1	Bcl-xL primary 36
CC(=O)c1c(C)c(C)c2n1CCn1c(C)ccc1-2	Bcl-xL primary 36
COC(=O)c1ccc(-n2c(C)ccc2-c2ccccc2)cc1	none
C=CCOC(=O)c1cc(-c2ccc(/C=C3\C(=O)NC(=O)C(C#N)=C3C)o2)ccc1Cl	EBV gp42 block 57 (no result: GLD-1 RNA inh, Bcl-xL primary, MEX-5 binding)
Cc1cccc(C(=O)N=c2c(C#N)cc3c(=O)n4cccc(C)c4nc3n2Cc2ccco2)c1	Bcl-xL primary 43.1
COc1cc(NC(C)CCCN)c2ncccc2c1 (configuration not stated)	Bcl-xL primary 43.5 (no result: EBV gp42 block)
O=c1[nH]c2cc3c(cc2cc1CN(CCCO)Cc1nnnn1Cc1ccc(F)cc1)OCO3	Bcl-xL primary 33
C[C@@H]1CN(S(=O)C(C)(C)C)[C@@H](CCO)/C1=C\CCO (some centres not stated)	none (no result: GLD-1 RNA inh, EBV gp42 block, Bcl-xL primary, MEX-5 binding)
N=C1/C(=C\c2ccc(SCc3ccccc3)o2)C(=O)N=C2SC(CC(=O)N3CCOCC3)=NN12	MEX-5 binding -30.0
COc1ccc(NC(=O)CSc2nnc(NC(=O)C3CC3)s2)cc1OC	none (no result: EBV gp42 block)
COc1cccc(C2=CC(c3ccc(OC)c(OC)c3OC)n3nnnc3N2)c1 (configuration not stated)	none
CCOC(=O)C1=CCN(S(=O)(=O)c2ccccc2Br)C1c1cccc(F)c1 (configuration not stated)	none (no result: GLD-1 RNA inh, EBV gp42 block, Bcl-xL primary, MEX-5 binding)
Cc1c(Cl)cnc(NC(=O)COC(=O)c2ccc([N+](=O)[O-])s2)c1Cl	Bcl-xL primary 41.5
Cc1cc(O)c2c(c1O)C(=O)[C@]13C(=C2O)C(=O)[C@@H]2[C@@H](O)[C@H]1[C@@H]1[C@H](O)[C@H]3C(=O)C3=C(O)c4c(O)cc(C)c(O)c4C(=O)[C@]312	E coli Lon inh 27 (no result: EBV gp42 block, Bcl-xL primary, MEX-5 binding)
Cc1n[nH]c(=O)nc1N/N=C/c1ccc(O)c([N+](=O)[O-])c1	MEX-5 binding -27.6
CCOC(=O)c1c(/N=C/c2cccc([N+](=O)[O-])c2O)sc(C)c1C	Bcl-xL primary 45
COc1ccc(-n2c(C)cc(/C=C3\SC(=S)N(Cc4ccco4)C3=O)c2C)cc1	EBV gp42 block 80.0, MEX-5 binding -27.9
Cc1ccc(-c2cc(C(=O)NN3CCOCC3)c3cc(Br)ccc3n2)o1	none
CC1(OC(=O)c2cccs2)C(=O)C=C2C=C3CCCN3C=C2C1=O (configuration not stated)	MEX-5 binding -27
O=c1c(-c2ccco2)[n+]([O-])c2ccccc2n1OCc1ccccc1	GLD-1 RNA inh 37.6, Bcl-xL primary 30.5
COc1ccc(C2C=C(c3cccs3)Nc3nc(CCCO)nn32)cc1 (configuration not stated)	GLD-1 RNA inh 144, EBV gp42 block 151, Bcl-xL primary 176 (no result: E coli Lon inh, MEX-5 binding)
Nc1ccc2nc(Cc3ccccc3)[nH]c2c1	GLD-1 RNA inh 76.0
O=C(COC(=O)c1c2c(nc3ccccc13)CCN(Cc1ccccc1)C2)Nc1c(F)cccc1F	GLD-1 RNA inh 39, Bcl-xL primary 34
Cc1cccc(NC(=O)CSc2nccn2Cc2ccco2)c1C	none (no result: EBV gp42 block)
COCCN1C=C2C(=O)C(C)(OC(=O)CCC(=O)OC)C(=O)C(Br)=C2C=C1c1ccc(OC)cc1 (configuration not stated)	Bcl-xL primary 37 (no result: EBV gp42 block)
Cc1nc2cc(C)c(C)cc2s1	none
C(=N\N1CCOCC1)/c1nc(-c2ccccc2)n2ccccc12	EBV gp42 block 62
CC1CCCN(S(=O)(=O)c2cccc(C(=O)OCC(=O)N(C)Cc3c(F)cccc3Cl)c2)C1 (configuration not stated)	none (no result: EBV gp42 block, Bcl-xL primary, MEX-5 binding)
COc1ccc(-n2c(C)ccc2-c2ccccc2)cn1	GLD-1 RNA inh 89, Bcl-xL primary 107 (no result: EBV gp42 block)
CCOC(=O)N1CC=C2C(C#N)=C(N)C(C#N)(C#N)[C@H](c3ccc(OC(C)C)c(OCC)c3)[C@H]2C1	none
CC(=O)C[C@H](O)CC(=O)[C@H]1OC(=O)CCCCCCc2ccccc21	none (no result: EBV gp42 block, Bcl-xL primary, MEX-5 binding)
O=C(NCCc1ccccc1)C1CCN(S(=O)(=O)N2CCCC2)CC1	none
COCCN1C(=O)Cc2c1nc(N)c1c(N)nc(N3CCN(c4ccc(F)cc4)CC3)c(C#N)c21	none
Cc1cc(/C=N/Nc2ccc([N+](=O)[O-])cn2)c(C)n1-c1ccc(C(=O)O)cc1	EBV gp42 block 61.4
O=C(c1nc2n(n1)C(c1ccc(Cl)cc1)C=C(c1ccccc1)N2)N1CCOCC1 (configuration not stated)	GLD-1 RNA inh 48, EBV gp42 block 77, Bcl-xL primary 65
O=C(O)C1C2CC(C(Br)C2Br)C1C(=O)O (configuration not stated)	none (no result: GLD-1 RNA inh, EBV gp42 block, Bcl-xL primary, MEX-5 binding)
O=C(O)CC(C(=O)O)N1C(=O)/C(=C/C=C/c2ccco2)SC1=S (configuration not stated)	Bcl-xL primary 41.5, MEX-5 binding -65.6
CC(=O)Oc1ccc(C(=O)[C@H]2[C@H]3C(=O)N(c4ccc(C)cc4)C(=O)[C@H]3[C@@H]3C=CC=NN32)cc1	GLD-1 RNA inh 37.9
Cc1cc(C)nc(SCC(=O)Nc2sc3c(c2C#N)CCC(C)C3)n1 (configuration not stated)	none (no result: EBV gp42 block)
Cc1ccc(C)c(N2C(=N)S/C(=C\c3ccc(-c4ccccc4C(=O)O)o3)C2=O)c1	none
O=C(O)C(=O)/C(=C\c1ccsc1)c1ccc2ccccc2n1	MEX-5 binding -48 (no result: EBV gp42 block)
O=C(NNC(=O)c1ccccc1[N+](=O)[O-])c1ccccn1	MEX-5 binding -29
O=C(CNc1ccc(Br)cc1)Nc1ccc(S(=O)(=O)N2CCCC2)cc1	none (no result: EBV gp42 block, MEX-5 binding)
Cc1ccc(C(NC(=O)C2CCCCC2)c2c(O)ccc3ccccc23)cc1 (configuration not stated)	EBV gp42 block 59.8
CCOc1ccc(C(=O)NCCN2CCCCC2)c(OCC)c1	none (no result: EBV gp42 block)
